# Experimental data as given in PubChem BioAssay.
# Activity calls are given as the source filed them. Unless noted, how the calls were made is not given here.
# Key:
# [1] = resazurin metabolic signal in HepG2 cells – cell-based, resazurin fluorescence, 24 h, PK04 Diversity Set, profiling panel (AID 1172); settings: HepG2 viability, higher = more signal
# [2] = budding yeast growth changes without added modifier – OD600, strain BY4716, 24 h, basal condition, primary screen (AID 1173); settings: S. cerevisiae BY4716 growth, OD600, 24 h; higher = more signal, called active from +8 up or from −8 down unless noted
# [3] = viability profiling in MM1S myeloma cells – cell-based, resazurin fluorescence, basal, 24 h, PK04 Diversity Set, profiling panel (AID 1174); settings: higher = more signal, called active from +8 up or from −8 down unless noted;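 further: MM1S multiple myeloma cell line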
# [4] = biological target: Dihydroorotate dehydrogenase (quinone), mitochondrial (Plasmodium falciparum (isolate 3D7)) (UniProt Q08210); assay: inhibition of P. falciparum DHODH – biochemical, C-terminal His tag, absorbance 600 nm, primary screen (AID 1175); settings: PfDHODH enzyme, DCIP absorbance 600 nm; higher = more signal, called active from +8 up or from −8 down unless noted;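 further: recombinant parasite enzyme with a five histidine tag at its C terminus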
# Chain of Dihydroorotate dehydrogenase (quinone), mitochondrial (Plasmodium falciparum (isolate 3D7)) (Q08210 whole entry, looked up): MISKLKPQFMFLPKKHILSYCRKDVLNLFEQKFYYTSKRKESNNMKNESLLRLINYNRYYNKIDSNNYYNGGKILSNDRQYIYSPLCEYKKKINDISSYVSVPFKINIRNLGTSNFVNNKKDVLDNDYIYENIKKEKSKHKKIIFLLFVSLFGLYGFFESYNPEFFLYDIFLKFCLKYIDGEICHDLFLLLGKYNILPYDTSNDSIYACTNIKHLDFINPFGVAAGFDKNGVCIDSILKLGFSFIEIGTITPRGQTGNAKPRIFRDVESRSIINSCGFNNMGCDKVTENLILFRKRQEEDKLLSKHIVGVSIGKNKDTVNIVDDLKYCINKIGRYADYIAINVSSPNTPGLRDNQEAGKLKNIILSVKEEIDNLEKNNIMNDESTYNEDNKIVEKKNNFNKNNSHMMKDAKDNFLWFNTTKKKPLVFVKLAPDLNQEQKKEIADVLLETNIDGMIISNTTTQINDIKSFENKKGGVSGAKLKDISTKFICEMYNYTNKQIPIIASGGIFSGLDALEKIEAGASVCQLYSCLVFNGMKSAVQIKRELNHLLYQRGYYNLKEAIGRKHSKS
# [5] = inhibition of PAO1 biofilm formation – strain PAO1, LB-PBS medium, absorbance 600 nm, primary screen (AID 1176); settings: P. aeruginosa PAO1 growth/biofilm, A600, 12 h; higher = more signal
# [6] = growth modulation of vineyard yeast isolate – strain RM11-1a, OD600, basal, 24 h, primary screen (AID 1177);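 further: cultures grown under basal conditions with no added stressor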; settings: S. cerevisiae RM11-1a growth, OD600, 24 h; higher = more signal, called active from +8 up or from −8 down unless noted
# [7] = growth of efflux-deficient E. coli DRC39 – strain DRC39, OD650, 24 h, E. coli filamentation inducers, primary screen (AID 1178);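 further: growth measured as culture turbidity by optical density at 650 nm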; settings: E. coli DRC39 acrAB; higher = more signal, called active from +8 up or from −8 down unless noted
# [8] = growth of efflux-deficient E. coli DRC39 – strain DRC39, OD650, 48 h, E. coli filamentation inducers, primary screen (AID 1179);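 further: screen aims at cell division blockers that make cells filament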; settings: E. coli DRC39 delta-acrAB growth, higher = more signal, called active from +8 up or from −8 down unless noted
# [9] = viability profiling in RPMI8226 myeloma cells – cell-based, resazurin fluorescence, basal, 24 h, PK04 Diversity Set, profiling panel (AID 1180); settings: higher = more signal; RPMI8226 viability, resazurin fluorescence, 24 h unless noted;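 further: RPMI8826 multiple myeloma cell line at 5000 cells per well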
# [10] = biological target: E3 ubiquitin-protein ligase XIAP (Homo sapiens) (UniProt P98170); assay: small molecules binding XIAP protein – biophysical, small-molecule microarray, fluorescence 635 nm, primary screen (AID 1181); settings: higher = more signal;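 further: score merges 667 nm emission and signal to noise over triplicate slides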
# Chain of E3 ubiquitin-protein ligase XIAP (Homo sapiens) (P98170 whole entry, looked up, the tested form may be a part): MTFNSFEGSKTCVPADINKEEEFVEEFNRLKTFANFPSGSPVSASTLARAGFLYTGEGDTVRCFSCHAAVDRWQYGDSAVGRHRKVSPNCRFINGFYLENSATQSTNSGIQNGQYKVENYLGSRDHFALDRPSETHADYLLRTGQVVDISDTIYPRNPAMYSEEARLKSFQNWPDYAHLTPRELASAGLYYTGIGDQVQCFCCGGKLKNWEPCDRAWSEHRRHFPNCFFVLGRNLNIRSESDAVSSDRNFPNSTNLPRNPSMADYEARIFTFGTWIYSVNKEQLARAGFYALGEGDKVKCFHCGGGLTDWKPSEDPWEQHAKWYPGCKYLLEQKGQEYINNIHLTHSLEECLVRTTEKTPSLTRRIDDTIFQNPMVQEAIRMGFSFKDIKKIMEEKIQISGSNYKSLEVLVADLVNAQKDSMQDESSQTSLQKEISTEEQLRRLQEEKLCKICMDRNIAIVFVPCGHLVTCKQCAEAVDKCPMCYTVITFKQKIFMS
# [11] = system: XIP peptide (Xip251-270) binding; assay: XIP fragment 251-270 binding compounds – biochemical, small-molecule microarray, fluorescence 635/667 nm, 0.1 µg/mL protein, primary screen (AID 1182); settings: fluorescent protein binding, 635 nm; higher = more signal, called active from +8 up or from −8 down unless noted
# XIP peptide (Xip251-270) = assay: compounds binding XIP fragment 251-270 – biochemical, small-molecule microarray, fluorescence 635/667 nm, 0.5 µg/mL protein, primary screen (AID 1183); settings: fluorescence 635 nm, higher = more signal
# [12] = blood-stage malaria parasite viability loss – strain 3D7, DAPI fluorescence, 100 nL, primary screen (AID 1184);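 further: parasites grown inside human red blood cells in medium with human serum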; settings: P. falciparum 3D7 growth, 3 d, higher = more signal
# [13] = biological target: Homeobox protein Hox-A13 (Mus musculus) (UniProt Q62424); assay: disruptors of Hoxa13 oligonucleotide interaction – biochemical, fluorescence polarization, labeled oligonucleotide, primary screen (AID 1185); settings: Hoxa13:DNA binding, 15 min; higher = more signal, called active from +8 up or from −8 down unless noted
# Chain of Homeobox protein Hox-A13 (Mus musculus) (Q62424 whole entry, looked up): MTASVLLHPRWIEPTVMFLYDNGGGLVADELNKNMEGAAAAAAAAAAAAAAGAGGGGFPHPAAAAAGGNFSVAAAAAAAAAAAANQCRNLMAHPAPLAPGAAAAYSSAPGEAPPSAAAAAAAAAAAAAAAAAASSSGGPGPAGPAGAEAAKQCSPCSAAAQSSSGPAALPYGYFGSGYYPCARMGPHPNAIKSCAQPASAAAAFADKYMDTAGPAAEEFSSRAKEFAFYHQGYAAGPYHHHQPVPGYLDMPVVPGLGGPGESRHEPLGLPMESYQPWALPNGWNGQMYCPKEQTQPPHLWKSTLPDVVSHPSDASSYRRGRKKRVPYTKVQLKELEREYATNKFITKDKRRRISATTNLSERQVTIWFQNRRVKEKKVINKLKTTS
# [14] = blockers of DNA damage checkpoint Chk1 activation – imaging, HeLa, hydroxyurea, phospho-Chk1 antibody, percent positive cells, primary screen (AID 1186); settings: hydroxyurea-induced phospho-Chk1 immunofluorescence imaging, higher = more signal
# [15] = blockers of DNA damage checkpoint Chk1 activation – imaging, HeLa, hydroxyurea, phospho-Chk1 nuclear intensity, primary screen (AID 1187); settings: hydroxyurea-induced phospho-Chk1 immunofluorescence imaging, higher = more signal
SMILES,z-score [1],z-score [2],z-score [3],composite z-score [4],z-score [5],z-score [6],z-score [7],z-score [8],z-score [9],composite z-score [10],composite z-score [11],composite z-score (XIP peptide (Xip251-270)),z-score [12],z-score [13],z-score [14],z-score [15]
C[C@@H]1Cc2c(cnc3c2CN(C)CC3)CO1,0.507,-0.583 (inactive),0.335 (inactive),-0.7 (inactive),0.0008 (inactive),-0.498 (inactive),-0.151 (inactive),0.0072 (inactive),0.992,0.276,-0.422 (inactive),0.188,-0.0396,-2.8 (inactive),–,–
CCc1cc2c(nc1CC)CCN(CCC(C)=NOC)C2,-0.64,-0.37 (inactive),0.0324 (inactive),0.273 (inactive),0.0738 (inactive),0.246 (inactive),-0.983 (inactive),-2.63 (inactive),0.0393,-0.0773,0.341 (inactive),-0.0832,-1.21,-3.29 (inactive),–,–
COC(=O)[C@H]1[C@@H](O)[C@@]2(O)c3c(OC)cc(OC)cc3O[C@@]2(c2ccc(OC)cc2)[C@@H]1c1ccccc1,-2.12,-0.795 (inactive),-3.65 (inactive),-0.447 (inactive),0.511 (inactive),0.452 (inactive),0.945 (inactive),0.669 (inactive),-4.1,-0.245,-0.119 (inactive),0.914,-1.26,-0.0317 (inactive),–,–
C=C(CC1(CNP(=O)(c2ccccc2)c2ccccc2)CC1)c1ccccc1,-0.101,0.736 (inactive),-0.342 (inactive),0.271 (inactive),0.0944 (inactive),0.389 (inactive),-0.174 (inactive),0.249 (inactive),-0.34,-0.177,1.26 (inactive),0.651,-0.176,-2.28 (inactive),-0.462 (inactive),-0.427 (inactive)
COC(=O)[C@@]1(Cc2ccccc2)[C@H]2c3cc(C(=O)N(C)C)n(C)c3C[C@H]2CN1C(=O)c1ccccc1,-0.0935,0.658 (inactive),-0.923 (inactive),-0.105 (inactive),-0.222 (inactive),0.299 (inactive),0.0242 (inactive),0.0618 (inactive),-0.0721,0.071,0.0028 (inactive),-0.0822,-0.731,-6.38 (inactive),-0.344 (inactive),-0.428 (inactive)
COC(=O)NCC=Cc1nc(CCC=CC(=O)O[C@H]2CC3CC(=O)O[C@@H](C=CCC(C)C)C[C@@H]4CC[C@H](C)[C@@H](C[C@@H](OC)C[C@H](C2)O3)O4)co1,-1.05,-1.03 (inactive),-2.04 (inactive),-0.646 (inactive),0.168 (inactive),-0.659 (inactive),0.523 (inactive),0.666 (inactive),-1.95,-0.102,0.0433 (inactive),-1,-1.65,-2.54 (inactive),–,–
CCCc1cc2c(n1Cc1cccc(Cl)c1)C(C)C1CN(C(=O)c3ccccc3)C(C)(C(=O)OC)C21 (stereo not given),-1.04,0.773 (inactive),-1.7 (inactive),-0.403 (inactive),0.619 (inactive),0.616 (inactive),-0.423 (inactive),-0.0676 (inactive),-1.56,0.621,1.12 (inactive),-0.589,-0.413,-5.79 (inactive),0.251 (inactive),0.861 (inactive)
COC(=O)[C@@]1(Cc2ccc(F)cc2)[C@H]2c3cc(C(=O)N(C)C)[nH]c3C[C@H]2CN1C(=O)c1ccccc1,-1.3,1.11 [setting not given] (inactive),-0.811 [setting not given] (inactive),0.25 [setting not given] (inactive),0.191 (inactive),1.09 [setting not given] (inactive),-0.119 [setting not given] (inactive),0.169 [E. coli growth] (inactive),-0.487 [setting not given],0.0546,0.614 [setting not given] (inactive),0.17,0.412,-4.26 [setting not given] (inactive),1.11 (inactive),0.831 (inactive)
